Results: PubChem BioAssay
Unmarked numbers belong to inactive results. The rule behind the calls is not given here.

target: Pantothenate synthetase (Mycobacterium tuberculosis (strain ATCC 25618 / H37Rv)) (UniProt P9WIL5); assay: Recombinant Mtb pantothenate synthetase (PanC) inhibitors, coupled enzyme, confirmatory (AID 375); conditions: coupled enzyme assay; at 10 µM, active compounds read high;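 note: 0% = full reaction with vehicle and 100% = no enzyme background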
Sequence (P9WIL5 whole entry, looked up): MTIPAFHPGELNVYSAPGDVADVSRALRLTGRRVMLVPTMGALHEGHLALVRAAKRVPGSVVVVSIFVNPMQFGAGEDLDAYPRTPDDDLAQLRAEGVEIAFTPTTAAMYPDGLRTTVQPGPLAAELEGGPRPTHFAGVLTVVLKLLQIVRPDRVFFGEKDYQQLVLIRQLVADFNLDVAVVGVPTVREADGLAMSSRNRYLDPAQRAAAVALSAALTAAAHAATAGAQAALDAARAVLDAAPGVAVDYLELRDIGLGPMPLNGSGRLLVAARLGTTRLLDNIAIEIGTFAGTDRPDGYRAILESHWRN

| SMILES | inhibition [%] |
| --- | --- |
| Cc1[nH]n(C(N)=S)c(=O)c1C(c1ccccc1)C(C#N)C#N (stereo not given) | 0 |
| COc1ccc(CN(C(=O)CSc2nnc(-c3ccccc3F)o2)c2ccc(F)cc2)cc1 | 0 |
| CCN(CC)CCCNc1oc(-c2cccc(Cl)c2)nc1C#N | 0 |
| COc1ccc(C(=O)N2CCSC2=S)cc1OC | 0 |
| COc1ccc(Cl)cc1S(=O)(=O)N1CCN(c2ccc(F)cc2)CC1 | 0 |
| COc1cc(NS(=O)(=O)c2cccc3nsnc23)c(C(=O)O)cc1OC | 0 |
| Cc1ccc(CCP(=O)(O)CN2CCOCC2)cn1 | 0 |
| CCOC(=O)C1CCCN(Cc2nc(N)nc(Nc3ccccc3)n2)C1 (stereo not given) | 10 |
| CCc1nnc(NC(=O)CSc2nnc(-c3ccccc3OC)n2-c2ccccc2)s1 | 4 |
| O=C(CC(C(=O)N1CCc2ccccc21)n1ccnc1)NCc1cccnc1 (stereo not given) | 0 |
| COc1ccccc1S(=O)(=O)Cc1ccc(C(=O)N2CCN(c3ccc(C)cc3)C(C)C2)o1 (stereo not given) | 13 |
| Nc1nc(NCc2ccco2)nn1-c1ccccc1 | 0 |
| Cc1ccc(CN2C(=O)CCC2C(=O)NCCCN2CCCC(C)C2)cc1 (stereo not given) | 1 |
| COCCNC(=S)c1ccc(OC)cc1 | 5 |
| COc1ccc(C(=O)NCCn2ccc3ccccc32)cc1 | 0 |
| CCOC(=O)c1[nH]c2ccc(OC)cc2c1NC(=O)CCN1CCC(C)CC1 | 0 |
| COc1ccccc1NC(=O)N1c2ccc(F)cc2CCC1C (stereo not given) | 8 |
| COc1ccccc1NC(=O)c1ccc(NC(=O)CSc2nnnn2C)cc1 | 1 |
| CCOC(=O)C1=C(C)NC(=O)NC1c1ccc(OCCO)c(OC)c1 (stereo not given) | 0 |
| COc1cccc(-c2nnc(NC(=O)c3ccccc3Br)o2)c1 | 0 |

| SMILES | inhibition [%] |
| --- | --- |
| O=S(=O)(NCc1ccccc1)c1ccc2c(c1)OCCO2 | 0 |
| COc1ccc(-c2oc3ncn(CCN4CCOCC4)c(=N)c3c2-c2ccc(OC)cc2)cc1 | 0 |
| COc1ccc(S(=O)(=O)Nc2ccc(F)c(F)c2)cc1Cl | 0 |
| Cc1sc2nc(SCc3nc4ccccc4[nH]3)n(Cc3ccco3)c(=O)c2c1C | 2 |
| CNC(=O)Nc1cccc(C(F)(F)F)c1 | 0 |
| CC1CN(Cc2nc3c(c(=O)[nH]c(=O)n3C)n2CC(N)=O)CC(C)O1 (stereo not given) | 4 |
| COc1cccc(OCC(=O)Nc2ccccc2C(N)=O)c1 | 4 |
| CCOC(=O)Cn1nnnc1CN(Cc1ccc(OC)cc1)Cc1cc2cc(C)cc(C)c2[nH]c1=O | 3 |
| N#Cc1nc(-c2ccc(Cl)cc2)oc1NCCc1ccccn1 | 0 |
| COc1ccc(-n2c(SCc3ccc(C#N)cc3)nnc2-c2ccccn2)cc1 | 0 |
| Cc1cnc(C(=O)OCC(=O)Nc2ccc(Oc3ccccc3)cc2)cn1 | 0 |
| O=C(O)c1ccccc1S(=O)(=O)NCC(O)COc1ccc(Br)cc1 (stereo not given) | 2 |
| NC(=O)c1sc2nc(N3CCCCC3)c3c(c2c1N)CCCC3 | 0 |
| O=C1NC(c2ccccc2)(C(F)(F)F)SC2=CCCCCN12 (stereo not given) | 0 |
| O=C(O)C1CCCN1S(=O)(=O)c1ccc2ccccc2c1 (stereo not given) | 3 |
| CC(C)(C)OC(=O)N1CC=C2C(C#N)=C(N)C(C#N)(C#N)[C@H](c3cccnc3)[C@H]2C1 | 5 |
| O=C(Nc1ccc(N2C(=O)C3C4C=CC(C4)C3C2=O)cc1)Nc1nncs1 (stereo not given) | 5 |
| COCCCNC(=O)CSc1ccc(Cl)cc1 | 0 |
| Cn1c(=O)c2c(nc(CN3CCN(c4ccccc4F)CC3)n2CCN2CCOCC2)n(C)c1=O | 0 |
| COc1cccc(C(=O)Nc2c(C(N)=O)oc3ccccc23)c1 | 0 |
